F508del corr = CFTR F508del correction in bronchial cells. CFBE cells, YFP halide quenching; stimulated with forskolin plus potentiator P3; % fluorescence drop versus neutral controls. activity (quench increase), % at 7.58 µM. 0.36% of 350,000 active;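 active means mean added fluorescence quench of at least 8% versus neutral control, with both replicates also reaching 8%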;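 further: cells transiently co-express mutant CFTR-F508del with the halide-sensitive YFP; corrector assay measuring rescue of mutant channel to the surface after 24 h compound exposure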
ERAP1 HTS inh = blocks human ERAP1 aminopeptidase activity. Q9NZ08. recombinant ERAP1, Leu-AMC fluorescence, 60 min. inhibition, % at 10.7 µM. 0.15% of 340,000 active. AID 652197;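 active means mean replicate inhibition of at least 30%, or all replicates individually reaching that 30% level; inactive means mean below 30% and not every replicate reaching it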
Target sequence (Q9NZ08 whole entry, looked up): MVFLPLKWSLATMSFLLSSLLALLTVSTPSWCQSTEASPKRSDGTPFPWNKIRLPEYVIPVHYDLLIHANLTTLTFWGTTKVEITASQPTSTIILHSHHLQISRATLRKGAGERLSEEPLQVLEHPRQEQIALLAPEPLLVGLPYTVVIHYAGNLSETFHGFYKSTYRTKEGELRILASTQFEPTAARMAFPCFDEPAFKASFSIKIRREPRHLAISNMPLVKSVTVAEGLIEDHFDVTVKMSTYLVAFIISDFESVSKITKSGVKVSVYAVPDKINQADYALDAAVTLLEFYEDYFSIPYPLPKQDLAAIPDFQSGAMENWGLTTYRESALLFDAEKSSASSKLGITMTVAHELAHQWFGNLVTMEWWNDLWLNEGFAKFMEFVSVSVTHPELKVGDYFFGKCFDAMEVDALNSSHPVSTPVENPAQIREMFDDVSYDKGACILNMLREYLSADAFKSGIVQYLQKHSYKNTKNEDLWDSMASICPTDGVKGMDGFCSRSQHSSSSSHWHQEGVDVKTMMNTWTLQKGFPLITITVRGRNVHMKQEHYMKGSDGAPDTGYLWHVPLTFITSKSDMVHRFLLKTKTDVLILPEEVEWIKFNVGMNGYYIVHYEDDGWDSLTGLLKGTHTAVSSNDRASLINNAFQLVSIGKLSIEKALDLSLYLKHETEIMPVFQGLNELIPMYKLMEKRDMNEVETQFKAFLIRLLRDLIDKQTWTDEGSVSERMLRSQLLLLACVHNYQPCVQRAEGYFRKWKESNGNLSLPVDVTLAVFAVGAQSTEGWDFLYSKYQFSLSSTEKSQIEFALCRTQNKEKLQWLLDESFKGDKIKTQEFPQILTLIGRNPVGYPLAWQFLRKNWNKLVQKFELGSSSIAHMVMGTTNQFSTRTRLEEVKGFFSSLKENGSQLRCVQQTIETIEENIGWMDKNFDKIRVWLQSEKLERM
PvdQ inh = blocks Pseudomonas aeruginosa PvdQ acylase activity; purified PvdQ acylase, fluorescence plate reader; 0.063% of 340,000 active; inhibition, % at 10 µM; in the data active means inhibition above about 30%, passing the limit was not always enough
ARNT-TACC3 inh = disrupts binding between human ARNT and TACC3 | AlphaScreen His-ARNT PAS-B/GST-TACC3 binding, luminescence; TACC3 fragment carries E629A point mutation | inhibition, % at 9.99 µM | 0.66% of 390,000 active;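 active means mean inhibition of replicates at least 50% and at least half of replicates each reaching 50%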
rRNA inh HTS = selective bacterial rRNA inhibition in E. coli | AID 720706 | 1.6% of 350,000 active | GFP signal change (wild-type ribosome), % (no concentration beside the values) | E. coli WT GFP vs humanized-ribosome RFP mutants, fluorescence, 24 h; hits give low values; DMSO median 0, no signal -100;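 active means significant combined selectivity score with lowered wild-type GFP, culture density cut under 30%, mutant RFP and density less affected; inactive means any of these conditions unmet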
Large screens that a line does not name were inactive. Most compounds without a hit are left out; they make up all but 2.1% or so of the library.

COC(=O)c1cn(NC(=O)c2cc([N+](=O)[O-])ccc2F)c(=O)c2ccccc12	F508del corr 8.7
CCOc1cc(NC(=O)Nc2ccc(F)cc2)c(OCC)cc1NC(=O)CC	rRNA inh HTS -38
CN(C)C(=O)[C@@H]1[C@@H](CO)[C@@H]2Cn3c(ccc(-c4cccnc4)c3=O)[C@H]1N2C(=O)NC1CCCC1	none (no result: PvdQ inh)
C[C@@H]1CCCCO[C@H](CN(C)Cc2ccc3c(c2)OCO3)[C@H](C)CN([C@H](C)CO)C(=O)c2cc(NS(=O)(=O)c3cccs3)ccc2O1	none (no result: ERAP1 HTS inh, PvdQ inh)
COc1ccc(/C=C2\CCc3ccccc3C2=O)cc1CN1CCOCC1	rRNA inh HTS -30
Nc1cc(C(=O)O)c(N)c2c1C(=O)c1ccccc1C2=O	ARNT-TACC3 inh 55 (no result: F508del corr, ERAP1 HTS inh, rRNA inh HTS)
CC1=C(C(=O)OCc2ccccc2)C(c2ccc(C#N)cc2)NC(=O)N1CCCC(=O)O (stereo not given)	rRNA inh HTS -17
N#Cc1ccccc1OCC(=O)OCC(=O)c1ccc2c(c1)NC(=O)CO2	ERAP1 HTS inh 36 (no result: F508del corr, ARNT-TACC3 inh, rRNA inh HTS)
C[C@H]1CN([C@@H](C)CO)C(=O)c2ccccc2-c2ccccc2CO[C@H]1CN(C)CC1CC1	none (no result: ERAP1 HTS inh, PvdQ inh)
C=CCOc1c(Br)cc(CNn2c(C)n[nH]c2=S)cc1OCC	rRNA inh HTS -31
C[C@H](CO)N1C[C@H](C)[C@H](CN(C)Cc2ccc(C(=O)O)cc2)Oc2ccc(NS(C)(=O)=O)cc2C1=O	none (no result: PvdQ inh)
COc1ccc(Br)cc1CNc1ccc2[nH]c(=O)[nH]c2c1	none
CCCc1cc(=O)[nH]c(SCC(=O)Nc2ccc(OC)c(S(=O)(=O)N3CCCCC3)c2)n1	rRNA inh HTS -22
O=C(C[C@@H]1CC[C@H]2[C@@H](COC[C@@H](O)CN2C(=O)c2cc(Cl)cc(Cl)c2)O1)N1CCc2ccccc2C1	none (no result: PvdQ inh)
O=C(CCCN1C(=O)/C(=C/c2ccco2)SC1=S)Nc1cccc(C(=O)O)c1	ERAP1 HTS inh 32
CCS(=O)(=O)N1CC(=O)N2[C@@H](CO)[C@H](c3ccc(C#CCC(C)C)cc3)[C@@H]2C1	none (no result: PvdQ inh, ARNT-TACC3 inh)
Cc1ccccc1CSCC(=O)Nc1ccccc1F	rRNA inh HTS -25
CCCN1[C@H](C(=O)N(C)C)[C@@H](CO)[C@@H]2Cn3c(ccc(-c4cccc(F)c4)c3=O)[C@@H]21	none (no result: PvdQ inh)
COc1ccccc1CNC(=O)COC(=O)Cc1c[nH]c2ccccc12	none
Cc1ccc(/C=N/NC(=O)c2ccc3c(c2)OCCO3)s1	none
N#C/C(=C/c1ccc(N2CCCCC2)o1)C(=O)Nc1ccc2ccccc2c1	F508del corr 9.6 (no result: ARNT-TACC3 inh)
CCN(CC)CCn1c(SCC(=O)Nc2cccc(OC)c2)nc2c(sc3ccccc32)c1=O	rRNA inh HTS -21
CO[C@@H]1CN(C)C(=O)c2cc(NC(=O)C3CC3)ccc2OC[C@H](C)N(C(=O)C2CCCCC2)C[C@@H]1C	none (no result: PvdQ inh)
O=C(CCl)Nc1cn(-c2ccccc2)nc1-c1ccccc1	rRNA inh HTS -27
O=C(Nc1ccc(Cl)c(Cl)c1)N[C@H]1CC[C@H](CCn2cc(C3CCCCC3)nn2)O[C@H]1CO	none (no result: PvdQ inh)
N#Cc1c2n(c3c(=O)n(Cc4ccccc4)cnc13)CCCC2	rRNA inh HTS -25
COc1ccc2[nH]c(=O)c(CN(CCO)S(=O)(=O)c3ccc(C)cc3)cc2c1	rRNA inh HTS -24
COCC#Cc1ccc2c(c1)O[C@@H](CN(C)S(=O)(=O)c1ccc(OC)cc1)[C@H](C)CN([C@@H](C)CO)S2(=O)=O	none (no result: PvdQ inh)
CC(C)C#Cc1ccc([C@@H]2[C@@H](CO)N3C(=O)CN(C(=O)Cc4cccnc4)C[C@@H]23)cc1	none (no result: F508del corr, ERAP1 HTS inh, PvdQ inh, ARNT-TACC3 inh)
O=C(NCC1CCCCC1)c1cc(Br)ccc1Cl	PvdQ inh 34
CCCC(=O)N1CCC2(CC1)CN(C(=O)C1CCCC1)[C@@H](CO)c1[nH]c3cc(OC)ccc3c12	none (no result: PvdQ inh, ARNT-TACC3 inh)
CCCC(C)NC(=O)c1ccc2[nH]c3c(c2c1)CC(C)CC3 (stereo not given)	none (no result: F508del corr, ERAP1 HTS inh, rRNA inh HTS)
COc1ccc(-c2n[nH]c(=S)n2-c2ccc3c(c2)OCCO3)cc1	none (no result: F508del corr, ERAP1 HTS inh, rRNA inh HTS)
Cc1cccc(NC(=S)Nc2cccc(C(F)(F)F)c2)n1	none (no result: F508del corr, ERAP1 HTS inh, rRNA inh HTS)
COc1ccc(S(=O)(=O)Nc2ccc3c(c2)C(=O)N([C@@H](C)CO)C[C@H](C)[C@H](CN(C)C(=O)NC2CCCCC2)O3)cc1	none (no result: PvdQ inh)
C/C(=N\NC(=O)c1cc2ccccc2cc1O)c1ccc(C)o1	none
Cc1cc(=O)oc2cc(NS(=O)(=O)c3ccc(F)cc3)ccc12	rRNA inh HTS -22
CO[C@H]1CN(C)C(=O)c2ccc(NC(=O)C3CCOCC3)cc2OC[C@H](C)N(Cc2cccnc2)C[C@@H]1C	none (no result: PvdQ inh, ARNT-TACC3 inh)
CS(=O)(=O)c1nc(-c2ccc(F)cc2)cc(C(F)(F)F)n1	rRNA inh HTS -34
C[C@@H](NC(=O)C[C@@H]1CC[C@H](NC(=O)CN2CCOCC2)[C@H](CO)O1)c1ccccc1	none (no result: PvdQ inh)
O=C(CNc1ccc2ccccc2c1)N/N=C/C=C/c1cccc([N+](=O)[O-])c1	rRNA inh HTS -15 (no result: F508del corr)
COc1ccc(-c2c[n+]3c(n2-c2ccccc2)SCC3)cc1	none
CN(C)/N=C/c1ccc(N2CCOCC2)cc1	rRNA inh HTS -17.0
CCOc1ccccc1/C=C/C(=O)c1ccc(Cl)cc1	rRNA inh HTS -26.9 (no result: F508del corr)
C[C@@H]1CN([C@@H](C)CO)C(=O)Cc2cc(NC(=O)Cc3ccccc3)ccc2O[C@H]1CN(C)S(=O)(=O)c1ccc(F)cc1	none (no result: PvdQ inh)
COc1ccc(/C=C/C(=O)Nc2ccccc2F)cc1S(=O)(=O)N1CCOCC1	rRNA inh HTS -20
CCOc1ccc2nc(SCC3CC3(Cl)Cl)[nH]c2c1 (stereo not given)	none
O=C(Nc1ccccc1)ON=C1c2ccccc2-c2ccccc21	rRNA inh HTS -35
CS(=O)(=O)c1cccc(-c2nnc(NC(=O)c3ccc(S(=O)(=O)N4CCCC4)cc3)o2)c1	ARNT-TACC3 inh 56
CO[C@@H]1CN(C)C(=O)c2ccc(NC(C)=O)cc2OC[C@@H](C)N(C(=O)Cc2ccccn2)C[C@H]1C	none (no result: PvdQ inh)
O=C(Nc1ccc(F)cc1)N1C[C@H]2[C@@H](c3ccccc31)[C@H](CO)N2C(=O)c1ccccn1	none (no result: PvdQ inh)
Cc1onc(-c2ccccc2)c1CNS(=O)(=O)c1ccccc1	none
O=C(C[C@H]1CC[C@H]2[C@@H](COC[C@@H](O)CN2C(=O)C2CC2)O1)NCc1ccncc1	none (no result: PvdQ inh)
CN(C)C(=O)C[C@H]1C=C[C@@H](NC(=O)C2CCC2)[C@H](CO)O1	none (no result: PvdQ inh)
CCCC(=O)N1CCC2(CC1)CN(S(=O)(=O)c1ccc(C)cc1)[C@@H](CO)c1[nH]c3cc(OC)ccc3c12	none (no result: ERAP1 HTS inh, PvdQ inh, ARNT-TACC3 inh)
COc1cc(NCCCNC(C)C)c2nccc(C)c2c1	ARNT-TACC3 inh 77
CCOC(=O)c1sc2nc(C)nc(N3CCCCC3C)c2c1C (stereo not given)	rRNA inh HTS -26.5
Nc1nc2c(ncn2-c2ccccc2)c(=O)[nH]1	ARNT-TACC3 inh 46 (no result: rRNA inh HTS)
COc1ccccc1NC(=O)N[C@H]1CC[C@H](CCNS(=O)(=O)c2ccc(F)cc2)O[C@@H]1CO	none (no result: PvdQ inh)
COc1ccc(OC)c(Nc2cc3ccccc3c(=O)[nH]2)c1	ARNT-TACC3 inh 38.2
CN(C)/C=C/c1oc2ccc(O)cc2c1[N+](=O)[O-]	rRNA inh HTS -30
CC(=O)N1C[C@@H]2C(c3ccc(Br)cc3)[C@H](C1)N2S(C)(=O)=O (stereo not given in full)	none (no result: F508del corr, ERAP1 HTS inh, PvdQ inh, ARNT-TACC3 inh)
O=C(NCc1ccc(F)cc1)[C@@H]1C[C@@H]2C(=O)N3CCC[C@H]3C(=O)N2[C@@H]1c1ccc(O)cc1	none (no result: PvdQ inh, rRNA inh HTS)

Assay outcomes (PubChem)
